Shown are actives, neighbours in structure and some others; about 13% of the full set was active somewhere.
RAM network inh: blocks the yeast RAM network | S. cerevisiae dse1pr::URA3 reporter, 5-FOA growth OD615, 2 d; analog-sensitive cbk1-as2 kinase mutant strain | inhibition, % at 50 µM | 190,000 tested, 1.8% active | AID 868;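 active = inhibition above a set limit, 3 SD over mean compound inhibition, cut at about 8.4% in these data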;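 also: 0% = DMSO-only wells with no growth and 100% = 10 µM 1-NA-PP1 full growth; inhibition rescues growth on 5-FOA so higher OD means more RAM inhibition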
CHOP inh: blocks CHOP induction under ER stress; inhibition, % at 10 µM; 220,000 tested, 3.8% active; CHO-K1 CHOP-promoter luciferase, tunicamycin-induced, 15-18 h;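 active = compounds that reduced the stress-induced luciferase reporter signal by more than about 70% of percent inhibition, limit read from the data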;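 also: 0% = tunicamycin plus vehicle and 100% = wells without tunicamycin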
Lmaj promast: inhibitors of Leishmania major promastigote growth | Leishmania major promastigotes, resazurin fluorescence viability | inhibition, % at 10 µM | 200,000 tested, 9% active; in the data active = inhibition above about 50%;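 also: promastigotes grown with compound for 44 hours at 28 °C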
WT yeast gro inh: growth inhibition of WT yeast, mitochondrial fusion screen | mitochondrial fusion phenotypic screen, WT strain | inhibition, % at 10 µM | 190,000 tested, 2.1% active | AID 1362; in the data active = inhibition above about 58%; tested in S. cerevisiae
RAM efflux-def: RAM network inhibition, efflux-deficient strain | shares compounds with RAM network inh | S. cerevisiae efflux-deficient reporter strain, 5-FOA growth OD615, 2 days | max inhibition, % | 1,200 tested, under 10 active; call rule not given here;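 also: plate controls were vehicle for no effect and reference inhibitor for full effect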
Active calls of the source: *; · = no result given.

SMILES	RAM network inh	CHOP inh	Lmaj promast	WT yeast gro inh	RAM efflux-def
COc1ccc(NC(=O)O/N=C2/CCCc3ccc(OC)cc32)cc1	3	26	8	15	·
Cc1cccc2sc(N(CCCN(C)C)C(=O)c3ccc(Cl)s3)nc12	-1	35	40	53	·
Cc1ccc(S(=O)(=O)Oc2ccc(/C=N/NC(=O)c3nn(C)cc3[N+](=O)[O-])cc2)cc1	0	15	-4	-10	·
COc1cccc2c1OC1(C)CC2NC(=O)N1c1cccc(C(=O)N2CCN(c3ccccc3)CC2)c1 (stereo unspecified)	0	-7	-4	4	·
Cc1cnn(-c2nc(-c3ccccc3)cc(-c3ccccc3)n2)c1	14*	56	27	41	1
Cc1c(NC(=O)c2cc3ccccc3o2)c(=O)n(-c2ccccc2)n1C	2	8	-1	9	·
Cc1nc(Cl)c2c(n1)NC(=O)CO2	·	-13	·	·	·
O=C(Nc1ccn(Cc2ccccc2F)n1)c1ccc(COc2ccc(Br)cc2)cc1	16*	44	-3	1	2
O=S(=O)(c1ccccc1)N1CCN=C1SCc1ccc(Cl)c(Cl)c1	12*	72*	51*	53	2
CCOC(=O)CC(=O)CSc1nc(N)c(C#N)c(-c2ccc(Cl)cc2)c1C#N	13*	9	-4	-35	3
CCOCCOC(=O)C(C)Oc1ccc(Oc2nc(Cl)ccc2Cl)cc1 (stereo unspecified)	13*	62	-6	-4	2
N#C/C(=C\c1ccc([N+](=O)[O-])cc1)C(=O)NCCCn1ccnc1	·	-49	·	·	·
Oc1ccccc1-c1cc(C(F)(F)F)[nH]n1	·	19	·	·	·
Cc1ccc(Nc2nc(N3CCOCC3)nc(N3CCOCC3)n2)cc1	3	-2	7	5	·
Cc1ccc(C)c(N2CCN(C(=O)c3ccc(Cn4c(=S)[nH]c5ccc(N6CCOCC6)cc5c4=O)cc3)CC2)c1	13*	26	99*	-3	3
Nc1c(C(=O)O)ccc2c1C(=O)c1ccccc1C2=O	0	12	-4	23	·
Fc1ccc(CSc2nnc(Cc3sc(-c4ccccc4)nc3-c3ccccc3)o2)cc1	22*	40	3	3	2
Cn1c(N=Nc2ccc(N3CCOCC3)cc2)[n+](C)c2ccccc21	13*	11	100*	71	16
CCOc1cc(CNc2ccc(N3CCCC3)cc2)cc(Cl)c1OC	4	-96	8	15	·
CCOc1ccc(CNC(=S)N/N=C\c2ccc([N+](=O)[O-])cc2)cc1	6	46	0	16	·
Cc1cc(C)c(S(=O)(=O)NC(C)C)c(C)c1-n1cnnn1	0	-2	-5	-15	·
COc1ccc(/C=C/C(=O)c2ccc3c(c2)OCCO3)cc1[N+](=O)[O-]	4	-21	44	2	·
CCOC(=O)C1=C(C)NC2=C(C(=O)CCC2)C1c1cn(Cc2ccc(Cl)cc2Cl)nc1-c1ccccc1 (stereo unspecified)	5	29	33	-17	·
Cc1ccc(/C=C2/Sc3ccccc3N(CC(=O)NCCCOC(C)C)C2=O)cc1	13*	50	8	32	4
CCOC(=O)CNC(=O)c1ccc(OCC(F)(F)F)cc1	1	-17	-2	3	·
SMILES	RAM network inh	CHOP inh	Lmaj promast	WT yeast gro inh	RAM efflux-def
CC(C)Cn1c(N)c(-c2nc(C(C)C)c(C(=O)c3ccccc3F)s2)c(=O)n(C)c1=O	12*	6	-2	3	2
CCC(Oc1ccc2c(=O)c(-c3ccccc3OC)coc2c1)C(=O)OCc1ccccc1 (stereo unspecified)	22*	-11	8	22	2
CCCSc1nc(SCC(=O)NCc2ccccc2)c2c3c(sc2n1)COC(C)(CC)C3 (stereo unspecified)	12*	4	-4	8	2
Cc1ccc(-c2noc(CSc3nnc(CCc4ccccc4)n3-c3ccccc3)n2)cc1	14*	-9	12	50	2
Cn1cccc1C(=O)OCc1cc(Cl)cc2c1OCOC2	12*	73*	3	-1	4
N#Cc1nc(Cc2cccc3ccccc23)oc1N1CCCCC1	12*	76*	14	39	3
Cc1ccc(C(=O)CSc2nnc(COc3cc(C)cc(C)c3)o2)cc1	12*	23	-2	1	1
COc1nc(Nc2ccc(O)cc2)nc(OC(C(F)(F)F)C(F)(F)F)n1	1	66	1	4	·
Cn1nc(C(C)(C)C)c([N+](=O)[O-])c1C(=O)Nc1cccc2ccccc12	·	22	·	·	·
CCCCNC(=O)CNC(=S)N(Cc1ccccc1)Cc1cccnc1	2	10	16	4	·
CCN(CC)S(=O)(=O)c1cccc(-c2nnc(SCCCC(=O)c3ccc(F)cc3)o2)c1	13*	47	16	-14	3
O=C(NCCCCCCNC(=O)c1cccs1)c1cccs1	1	-4	1	5	·
CC(C)(C)OC(=O)NCCCCCNC(=O)c1[nH]cnc1C(=O)N[C@@H](Cc1ccccc1)C(=O)OCc1ccccc1	13*	40	31	-13	7
Clc1ccc(-c2nnc(CSc3nnc(-c4cccs4)o3)o2)cc1	13*	70*	-7	-2	2
COc1ccc(-n2nc(C(=O)Nc3ccc(OC)c(OC)c3)c3c4ccccc4n(C)c3c2=O)cc1	13*	72*	1	-7	5
COc1ccc(-c2nnn(CC(=O)N(CCCN3CCOCC3)C(C(=O)NC3CCCC3)c3ccco3)n2)cc1 (stereo unspecified)	1	14	-6	10	·
N#Cc1nc(COc2cccc(Cl)c2)oc1N1CCN(c2ccccc2)CC1	16*	-2	-4	-11	3
CC(C)n1c(SCC(=O)N2c3ccccc3CCc3ccccc32)nc2c1c(=O)n(C)c(=O)n2C	·	·	5	·	·
CCOC(=O)c1sc(-c2ccccc2)cc1NC(=O)c1ccc(S(=O)(=O)N(CCOC)CCOC)cc1	18*	25	7	-18	3
CC1CCC(C(C)C)C(OC(=O)COC(=O)c2ccc(=O)[nH]c2)C1 (stereo unspecified)	-1	63	6	26	·
Cc1cc(C)c(S(C)(=O)=O)c(Sc2ccc(Cl)cc2)n1	-1	33	-4	18	·
CCN(CC(=O)Nc1cccc(C(C)=O)c1)S(=O)(=O)c1ccccc1	-1	22	-4	-4	·
O=C(O)COc1ccccc1/C=N/NC(=O)CSc1nnc(SCc2ccccc2)s1	·	-6	·	·	·
O=C(Nc1ccc(Cl)cc1)Nc1nnc(SCc2ccc(Cl)cc2)s1	3	9	-4	7	·
CCOC(=O)N/N=C(\C)c1ccc(-n2cnnn2)cc1	0	1	-4	2	·
O=C(COC(=O)c1cc(-c2ccc(Cl)s2)nc2ccccc12)NCc1ccco1	12*	81*	1	20	4
CCC(=O)c1ccc(N2CCN(C(=O)c3ccccc3F)CC2)c(F)c1	7	20	1	2	·
CCCCN(CCCC)C1=Nc2ccccc2N/C1=C(/C#N)C(=O)OCC	16*	72*	23	68*	6
OCC[C@H]1C[C@@H](O)[C@H](O)[C@]2(CCCCO2)O1	·	-9	·	·	·
Fc1ccc(COc2ccc(/C=N/n3cnnc3)cc2)cc1	0	21	7	4	·
